# Test results taken from PubChem BioAssay (NCI).
# “And” between values parts separate entries of the source, which are not always exact repeats. Identical values can stand only once. The panel holds about 83,000 compounds, 20% with a hit somewhere; the sample as a whole holds those more often.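 Treatment: one concentration, 48 hours, 96-well format. Scoring: percent growth, with anything below 10 considered active.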 The source made the active and inactive calls.
# Key:
# Test in all cases: NCI-60 one-dose screen, 48 h (100 = growth as untreated, 0 = no growth, -100 = all killed)
# Settings in all cases: 10 µM unless noted
# SR leukemia = system: SR leukemia
# RPMI-8226 leukemia = system: RPMI-8226 leukemia
# OVCAR-8 ovarian = system: OVCAR-8 ovarian
# OVCAR-5 ovarian = system: OVCAR-5 ovarian
# OVCAR-4 ovarian = system: OVCAR-4 ovarian
# SK-OV-3 ovarian = system: SK-OV-3 ovarian
# IGROV1 ovarian = system: IGROV1 ovarian
# OVCAR-3 ovarian = system: OVCAR-3 ovarian
# NCI/ADR-RES ovarian = system: NCI/ADR-RES ovarian
# HS 578T breast = system: HS 578T breast
Structure (SMILES),growth (SR leukemia),growth (RPMI-8226 leukemia),growth (OVCAR-8 ovarian),growth (OVCAR-5 ovarian),growth (OVCAR-4 ovarian),growth (SK-OV-3 ovarian),growth (IGROV1 ovarian),growth (OVCAR-3 ovarian),growth (NCI/ADR-RES ovarian),growth (HS 578T breast)
Cc1ccc(NS(=O)(=O)c2ccc(C)cc2)cc1,91.7% (inactive) and 97.8% (inactive),83.1% (inactive) and 95.2% (inactive),97.5% (inactive) and 92.7% (inactive),111% (inactive) and 105% (inactive),93.7% (inactive) and 106% (inactive),109% (inactive) and 101% (inactive),111% (inactive) and 107% (inactive),105% (inactive) and 98.9% (inactive),104% (inactive) and 99.7% (inactive),–
O=C(/C=C/c1cccc(Cl)c1)c1ccccc1,7.8% (active) and 11.7% (inactive),-30.6% (active) and 0.877% (active),–,97.9% (inactive) and 95.6% (inactive),97.8% (inactive) and 92.9% (inactive),109% (inactive) and 98.5% (inactive),93.7% (inactive) and 71.8% (inactive),84.9% (inactive) and 80.5% (inactive),105% (inactive) and 88.8% (inactive),108% (inactive) and 107% (inactive)
CCC(c1cccc(O)c1)C(CC)c1cccc(O)c1 (stereo unspecified),16.5% (inactive),31.6% (inactive),85.6% (inactive),96.3% (inactive),67.6% (inactive),76.5% (inactive),72.4% (inactive),77.3% (inactive),72.1% (inactive),–
O=C1N[C@H]2[C@H](CS[C@H]2CCCCC(=O)N(CCP(c2ccccc2)c2ccccc2)CCP(c2ccccc2)c2ccccc2)N1,102% (inactive),57% (inactive),95.1% (inactive),95.2% (inactive),87.9% (inactive),111% (inactive),-47.4% (active),0.222% (active),101% (inactive),–
COc1cc(/C=C/C(C)=O)ccc1O,93.2% (inactive) and 89.3% (inactive),116% (inactive),104% (inactive) and 105% (inactive),92.3% (inactive) and 102% (inactive),108% (inactive) and 103% (inactive),94% (inactive) and 112% (inactive),101% (inactive) and 119% (inactive),100% (inactive) and 106% (inactive),107% (inactive) and 100% (inactive),–
C=CCOc1ccc(N=NC(C#N)C#N)cc1,8.51% (active),2.95% (active),–,93.8% (inactive),31.6% (inactive),52.7% (inactive),53.3% (inactive),39.7% (inactive),103% (inactive),88.6% (inactive)
NC(=S)N/N=C\c1nccc2c(C(F)(F)C(F)(F)C(F)(F)F)cccc12,-29.4% (active),-11% (active),-0.116% (active),42.3% (inactive),–,-21.8% (active),5.98% (active),4.2% (active),-11.6% (active),50.7% (inactive)
NC(=O)/C=C/C(=O)c1c(Cl)cccc1Cl,-42% (active),-34.7% (active),–,-99.6% (active),-67.4% (active),59% (inactive),-57.5% (active),-81.3% (active),-59.4% (active),-7.11% (active)
N#Cc1ccc([N+](=O)[O-])o1,104% (inactive),107% (inactive),89.9% (inactive),107% (inactive),107% (inactive),96.4% (inactive),109% (inactive),118% (inactive),114% (inactive),–
Nc1ncnc2c1ncn2C1OC(CO)C(O)C1O (stereo unspecified),98.7% (inactive) and 21% (inactive) and 87.3% (inactive),101% (inactive) and 77.5% (inactive) and 112% (inactive),93.5% (inactive) and 56% (inactive) and 105% (inactive),122% (inactive) and 127% (inactive),123% (inactive) and 83.8% (inactive) and 91.7% (inactive),104% (inactive) and 100% (inactive),109% (inactive) and 104% (inactive),116% (inactive) and 89.8% (inactive) and 108% (inactive),110% (inactive) and 72% (inactive),–
CC1OC2CC(=O)OC2C2=C1C(=O)c1c(O)cccc1C2=O (stereo unspecified),-30% (active),-9.64% (active),-14.7% (active),-75.2% (active),-98.5% (active),21% (inactive),–,-97.9% (active),-6.77% (active),5.97% (active)
CCN(CC)CCOc1ccc(-c2nc3cc(Cl)ccc3s2)cc1,-69.6% (active),-12.2% (active),–,-0.127% (active),58.5% (inactive),59.9% (inactive),-27.3% (active),-4.49% (active),-26.1% (active),-29.2% (active)
O=C(CC1(O)C(=O)Nc2c(Cl)ccc(Cl)c21)c1ccc(Cl)cc1Cl (stereo unspecified),86.9% (inactive),99.9% (inactive),107% (inactive),110% (inactive),87.9% (inactive),84.9% (inactive),97.6% (inactive),106% (inactive),106% (inactive),–
N#CSCc1ccc(CSC#N)c(Cl)c1,6.77% (active),41.9% (inactive),95.6% (inactive),96.7% (inactive),85.2% (inactive),115% (inactive),91.2% (inactive),77.9% (inactive),77.9% (inactive),–
CC(C)(C)CC(C)(C)c1ccc(OCCSC(=N)N)cc1,-37.7% (active),2.8% (active),–,79.3% (inactive),41.2% (inactive),89.6% (inactive),77.1% (inactive),46.7% (inactive),71.7% (inactive),91.4% (inactive)
S=C(N/N=C/c1ccccn1)Nc1ccccn1,-29% (active),-2.91% (active),–,49.2% (inactive),–,36.4% (inactive),27% (inactive),-0.151% (active),7.98% (active),–
CCCCCCCCCCCCCCCCN(CC)CC,–,-60.1% (active),-38.3% (active),-57.3% (active),-6.38% (active),-46.1% (active),-90.5% (active),-58.6% (active),-71.1% (active),-25.1% (active)
Cc1ccc(C(=Nc2ccccc2)N=P(c2ccccc2)(c2ccccc2)c2ccccc2)cc1,–,-38.6% (active),–,-5.4% (active),29% (inactive),-66.3% (active),-68.5% (active),-37.4% (active),-10.4% (active),-45.8% (active)
CC1(C)CC([P+](c2ccccc2)(c2ccccc2)c2ccccc2)=NN1,–,16.2% (inactive),32.3% (inactive),67.7% (inactive),17.9% (inactive),33.2% (inactive),-22.8% (active),23.7% (inactive),105% (inactive),–
C/C=C1\SC(=S)NC1=O,101% (inactive),101% (inactive),–,94.9% (inactive),101% (inactive),92.4% (inactive),105% (inactive),111% (inactive),107% (inactive),104% (inactive)
Nc1ccc(SSc2ccc(N)cc2)cc1,104% (inactive),102% (inactive),–,101% (inactive),–,114% (inactive),108% (inactive),114% (inactive),97.5% (inactive),109% (inactive)
Nc1nc(N)c2nc(CNc3ccc(C(=O)NC(CCC(=O)O)C(=O)O)cc3)cnc2n1 (stereo unspecified),15.1% (inactive) and 40.2% (inactive),60.7% (inactive) and 55% (inactive),–,31.9% (inactive),58.8% (inactive) and 49.1% (inactive),53.9% (inactive) and 44.2% (inactive),36.9% (inactive) and 34.9% (inactive),37.6% (inactive) and 39.8% (inactive),25.8% (inactive) and 20.3% (inactive),–
CCCCCCCCCCCCCCCCOP(=O)([O-])OCC[N+](C)(C)C,15% (inactive),7.31% (active),–,53.2% (inactive),78.3% (inactive),37.9% (inactive),21.3% (inactive),33.4% (inactive),90% (inactive),33.7% (inactive)
